Compounds without any hit were thinned out: in the full panel of roughly 83,000, 20% have a hit.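 Plates (96-well) were seeded with cells, treated with compound at one concentration, and incubated for 48 hours before percent growth was determined.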 A number with no mark means an inactive call. The source made the active and inactive calls. The calls were made as follows: active = growth percent below 10; inactive = the rest.

The values that follow come from PubChem BioAssay (NCI).

Holding throughout (experiment): NCI-60 one-dose screen, 48 h (100 = growth as untreated, 0 = no growth, -100 = all killed)
What all share (settings): 10 µM unless noted

For test [1], the system named is SK-MEL-2 melanoma.
Test [2] relates to EKVX NSCLC.
Test [3] deals with SN12C renal.
In test [4] the test system is UO-31 renal.
For test [5], the system named is TK-10 renal.
Test [6] relates to ACHN renal.
Test [7] deals with CAKI-1 renal.
For test [8], the system named is A498 renal.
Test [9] concerns CCRF-CEM leukemia.
In test [10] the test system is MOLT-4 leukemia.

Regarding `C=C(C)[C@@H]1CC[C@]2(CN)CC[C@]3(C)[C@H](CC[C@@H]4[C@@](C)(CCCN)[C@H](C(=C)C)CC[C@]43C)[C@@H]12`, the growth in test [1] is 107%; in [2], 102%; in test [3] it was 82.5%; in test [4], 63%; in [5], 119%; in test [6] it was 99.1%. Besides, the growth in test [7] was 75.5%; in [8], 88.7%; in test [9] it was 66.6%; in [10], 57%.
Take `N#Cc1cnc2cc(OC[C@@H](O)CO)c(NC(=O)C3CCCC3)cc2c1Nc1ccc(OCc2cccc(F)c2)c(Cl)c1`: the growth in test [1] was -56.9% (active); in test [2], -36.8% (active); in test [3], 13.8%; in [4] it was 35.3%; in test [5], 29.5%; in test [6], 40.2%. Further, the growth in test [7] is 59.4%; in test [8], 55.5%; in test [9] it was -26.8% (active); in test [10], 6.26% (active).
For the compound `Cc1ccc(S(=O)(=O)Nc2ccc(-c3cc(-c4cccc(F)c4)c(C#N)c(=O)[nH]3)cc2)cc1`, the growth in test [1] is 112%; in test [2] it was 83.4%; in [3], 83.7%; in [4], 68.6%; in test [5] it was 115%; in test [6] it was 91.3%. In addition, the growth was 60.2% in [7], 85.2% in test [8], 68.4% in [9] and 76.9% in test [10].
As for `CCc1ccccc1NC(=O)c1sc2nc3c(cc2c1N)CCCC3`, the growth was 31.8% in test [1]; 72.9% in [2]; 34.9% in [3]; 48.9% in test [4]; 59.5% in [5]; 48.2% in test [6]. Also, the growth in [7] was 45.6%; in test [8], 6.65% (active); in [9], 18.3%; in test [10], 25.4%.
Turning to `C=C1C(=O)O[C@H]2[C@H]1CC/C(Cn1cc(-c3ccc(OC)cc3)nn1)=C\CC[C@@]1(C)O[C@@H]21`, the growth in test [1] is 61.9%; in test [2], 85.4%; in test [3], 0.315% (active); in test [4] it was -86.2% (active); in test [5] it was -84.1% (active); in [6], 6.78% (active). For the same compound, the growth is -4.52% (active) in test [7], 31.7% in test [8], -32.6% (active) in test [9] and -32.9% (active) in test [10].
As for `NC(=O)NCC1CCCCC1`, the growth is 105% in test [1]; 96.6% in test [2]; 106% in test [3]; 92.9% in [4]; 95.5% in test [5]; 106% in [6]. Besides, the growth in test [7] was 89.3%; in test [8] it was 104%; in test [9], 99.3%; in test [10] it was 91.9%.
Turning to `COc1ccc(-c2c(-c3nc4ccc(N5CCOCC5)cc4[nH]3)[nH]c(C)c2C(C)=O)cc1`, the growth in test [1] was 77.1%; in test [2], 42.1%; in test [3], 52.6%; in [4], 13.8%; in test [5], -4.3% (active); in test [6] it was 34.2%. The growth in test [7] was 16.9%; in [8], 27.2%; in test [9], 43.4%; in [10] it was 51.9%.
In the case of `COc1ccc(/C=C(\C#N)c2cc3ccccc3n2S(C)(=O)=O)cc1`, the growth is 101% in test [1]; 85.9% in test [2]; 90.8% in test [3]; 56.2% in [4]; 125% in [5]; 91.2% in [6]. For the same compound, the growth is 53.2% in test [7], 99.2% in test [8], 86% in test [9] and 89.8% in test [10].
Regarding `Fc1ccc(NCc2nnc(-c3ccc(Cl)cc3)o2)cc1`, the growth in [1] was 85.5%; in [2], 77%; in [3], 79.4%; in [4], 54.3%; in test [5], 126%; in test [6] it was 78.7%. In addition, the growth in test [7] was 69.8%; in [8] it was 77.2%; in [9], 74.6%; in test [10], 49.6%.
Take `CC(C)/C=C/CC[C@](C)(O)[C@H]1CC[C@]2(C)[C@@H]1CC[C@@H]1[C@@]3(C)C/C(=C/c4cccc(C(F)(F)F)c4)C(=O)C(C)(C)[C@@H]3CC[C@]12C`: the growth in test [1] is 126%; in test [2] it was 103%; in test [3] it was 89.2%; in test [4], 79.6%; in test [5], 157%; in test [6] it was 97%. Moreover, the growth is 64.3% in test [7], 99% in [8], 86.9% in [9] and 88.3% in test [10].
Turning to `COc1cnc2c(c1)C(=O)c1c-2n(CCCN2CCN(CCO)CC2)c(=O)c2cc([N+](=O)[O-])ccc12`, the growth is 108% in [1]; 66% in test [2]; 54% in test [3]; 36.6% in test [4]; 97.2% in test [5]; 25.1% in test [6]. Also, the growth in [7] was 37.8%; in [8] it was -5.96% (active); in test [9], -5.14% (active); in test [10] it was 0.798% (active).
As for `Cc1cc2nc3c4cc(N)ccc4n(CCN(C)C)c3nc2cc1C`, the growth is 17.6% in [1]; 16.8% in [2]; 8.2% (active) in test [3]; -6.21% (active) in test [4]; 41.3% in [5]; -9.44% (active) in [6]. Also, the growth in test [7] is -3% (active); in [8] it was 46.3%; in [9], 23.8%; in [10], 3.65% (active).
`CCCCCCCCNc1cccc2c1C(=O)c1ccccc1C2=O`: the growth in test [1] was 108%; in [2], 109%; in test [3], 97.6%; in test [4], 92.2%; in test [5], 98.3%; in test [6], 111%. The growth is 98.3% in [7], 81.1% in [8], 112% in [9] and 90.5% in test [10].
For `Cc1ccc(NC2CC(=O)N(c3c(C)cc(C)cc3C)C2=O)c(C)c1` (stereo not given), the growth is 112% in [1]; 95.3% in test [2]; 97.2% in test [3]; 81.2% in test [4]; 106% in test [5]; 101% in test [6]. Moreover, the growth in test [7] is 95.6%; in [8] it was 105%; in [9] it was 88.6%; in [10] it was 94.6%.
As to `CCSc1ncnc2c1ncn2C1OC(CO)C(O)C1O` (stereo not given), the growth was 63.4% in [1]; 51.8% in test [2]; 34.4% in test [3]; 24.5% in test [4]; 37.6% in test [5]; 32.6% in [6]. Besides, the growth is 32.2% in test [7], 60.9% in test [8], 23.4% in test [9] and 21.4% in [10].
As for `COc1cc2nc(Cl)nc(Nc3cccc(C(=O)/C=C/c4ccc(Br)cc4)c3)c2cc1OC`, the growth in [1] is 92.4%; in test [2], 81.3%; in test [3], 80.8%; in test [4], 60.8%; in test [5] it was 172%; in test [6], 78.3%. In addition, the growth in test [7] is 72.8%; in test [8] it was 85.4%; in test [9], 31.3%; in test [10], 37.1%.
For the compound `O=C(/C=C\c1ccc2c(c1)OCO2)/C=C/c1ccc2c(c1)OCO2`, the growth in test [1] was 127%; in [2] it was 82.4%; in [3] it was 86.5%; in test [4] it was 76.3%; in [5], 96.1%; in test [6], 88.3%. The growth is 89.2% in test [7], 126% in test [8], 31.4% in test [9] and 35.2% in [10].
`O=[N+]([O-])c1cccc(/C=N\Nc2ccccc2)c1`: the growth in test [1] is 42.1%; in [2] it was 59.8%; in test [3], 74.7%; in [4], 47.4%; in [5], 98.7%; in [6] it was 41.9%. For the same compound, the growth in test [7] was 59.9%; in test [8], 101%; in test [9], 59.5%; in [10], 71.5%.
Turning to `NC1=NN=C2N(N)C(=O)c3cnn(-c4ccccc4)c3N2c2nc(-c3ccccc3)cc(-c3ccccc3)c21`, the growth in [1] is 104%; in [2] it was 96.7%; in test [3] it was 97%; in test [4] it was 78.3%; in test [5], 116%; in [6], 101%. Moreover, the growth in test [7] was 86.8%; in test [8], 114%; in test [9] it was 96.7%; in test [10], 91.6%.
As for `COc1cccc2c1C(=O)c1c(O)c3c(c(O)c1C2=O)C[C@@](O)(C(=O)CO)C[C@@H]3OC1C[C@H](N)[C@H](O)[C@H](C)O1` (stereo not given in full), the growth is -75.3% (active) in [1]; 1.39% (active) in test [2]; 6.88% (active) in test [3]; -40.7% (active) in test [4]; 5.67% (active) in [5]; -11% (active) in [6]. Moreover, the growth is 1.49% (active) in [7], -75.1% (active) in test [8], -25.7% (active) in test [9] and -8.66% (active) in test [10].
Consider `C=C(C)[C@@H]1CC[C@]2(C(=O)O)CC[C@]3(C)[C@H](CC[C@@H]4[C@@]5(C)C/C(=C/c6cccc(I)c6)C(=O)C(C)(C)[C@@H]5CC[C@]43C)[C@@H]12`, for which the growth in test [1] was 11.2%; in [2] it was 24.9%; in [3], 31.1%; in test [4] it was 23.6%; in test [5], 29.6%; in [6] it was 30.5%. The growth was 11.9% in test [7], 22.1% in test [8], 25.6% in test [9] and 13% in test [10].
Consider `COc1cccc(-c2nn(-c3ccccc3)cc2-c2ccnc(NCCCNS(=O)(=O)c3ccc(Br)cc3)c2)c1`, for which the growth in test [1] is 50.9%; in [2], 66%; in test [3] it was 57.1%; in [4] it was 21.6%; in test [5], 55.7%; in test [6], 48.3%. The growth in [7] was 51.1%; in test [8], 41.4%; in [9] it was 32.1%; in test [10] it was 23.5%.
In the case of `C#Cc1cccc(NC(=O)C2CCCN(C(=O)CCl)C2)c1` (stereo not given), the growth in test [1] is 75.7% [8.25 µM]; in test [2], 95.7% [8.25 µM]; in test [3], 9.7% [8.25 µM] (active); in test [4], -56.7% [8.25 µM] (active); in [5], 98.9% [8.25 µM]; in test [6] it was -96.3% [8.25 µM] (active). The growth in test [7] was 33.8% [8.25 µM]; in [8] it was 99.2% [8.25 µM]; in [9] it was -25.9% [8.25 µM] (active); in test [10], -7.04% [8.25 µM] (active).
`N#C/C(=C\c1ccc(-c2ccc(Br)cc2)o1)c1nc(-c2cccs2)cs1`: the growth in test [1] is 109%; in test [2], 79.6%; in test [3], 94.5%; in test [4], 82.1%; in test [5] it was 185%; in [6] it was 105%. The growth was 100% in test [7], 99% in test [8], 94.1% in test [9] and 97% in test [10].
On to `Nc1c2c(nc3ccc(Cl)cc13)CC(c1ccc(O)cc1)CC2=O` (stereo not given), for which the growth was 61.3% in [1]; 29.8% in test [2]; 58.7% in test [3]; 60% in test [4]; 81.5% in [5]; 49.4% in [6]. Also, the growth in [7] was 48.3%; in test [8] it was 86.5%; in test [9] it was 43.4%; in [10], 46.9%.
